{"source": "PubChem BioAssay AID602310", "about": "(National Center for Advancing Translational Sciences (NCATS), 2012)", "note": "The whole screen tested about 410,000 compounds, of which about 310 (0.076%) were called active. Inconclusive results (about 2%) are left out. Shown is part of a subset that was picked to be rich in actives. A number with no mark means an inactive call. The call rests on the fitted dose curve; in most records, active means well fitted curve in the direction sought with a large enough effect; inconclusive means small, poorly fitted or top-dose-only effect; inactive means flat fitted curve, though single readings scatter. On the % scale 0 is the no-effect control and ±100 the full control effect; potency means the concentration at half of the fitted maximal effect."}
{"target": "DNA dC->dU-editing enzyme APOBEC-3G (Homo sapiens) (UniProt Q9HC16)", "sequence (Q9HC16 whole entry, looked up)": "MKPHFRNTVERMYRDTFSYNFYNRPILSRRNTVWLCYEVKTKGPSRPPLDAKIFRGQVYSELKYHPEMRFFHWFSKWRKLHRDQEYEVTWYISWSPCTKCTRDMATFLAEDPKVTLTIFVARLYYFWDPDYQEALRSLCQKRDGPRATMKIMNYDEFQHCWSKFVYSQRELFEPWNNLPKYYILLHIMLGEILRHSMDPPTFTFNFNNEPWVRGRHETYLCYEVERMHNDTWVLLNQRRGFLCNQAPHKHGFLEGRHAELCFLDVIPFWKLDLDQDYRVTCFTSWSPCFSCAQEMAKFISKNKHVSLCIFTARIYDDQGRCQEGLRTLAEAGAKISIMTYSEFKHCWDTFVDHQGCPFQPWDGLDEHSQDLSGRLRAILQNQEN", "assay": "qHTS for Inhibitors of Vif-A3G Interactions: qHTS; further: nearly all actives have a fitted effect of over 60% in size;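 on activity, negative = active: hits raise eYFP signal because A3G escapes Vif-driven loss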", "conditions": "HeLa A3G-eYFP + Vif (tagged APOBEC3G with the HIV-1 protein that degrades it), YFP fluorescence, overnight; series mostly up to 46.1 µM; activity, negative = active: at the top concentration", "text": "The recent discovery and characterization of host restriction factors, which provide a potent defense to invading retroviruses, has provided new targets for antiviral drug development. APOBEC3G (A3G) and APOBEC3F (A3F) are potent cytidine deaminases that block HIV-1 replication; HIV-1 expresses the Vif protein, which counteracts A3G and A3F by binding to them and inducing their proteasomal degradation. The Vif-A3G and Vif-A3F interactions provide two potential targets for development of small molecules which can interfere with the ability of Vif to degrade A3G or A3F. […] To identify inhibitors that can interfere with Vif mediated degradation of A3G and A3F, we have developed Hela cell lines that stably express A3G or A3F tagged with eYFP at the C-terminal end (A3G-eYFP or A3F-eYFP, respectively) and Vif. In the absence of an inhibitor, Vif induces degradation of A3G-eYFP and A3F-eYFP, and the cells are not fluorescent. In the presence of an inhibitor, it is expected that Vif will be unable to degrade A3G-eYFP and/or A3F-eYFP, resulting in an increase in yellow fluorescence. In this assays Vif A3G was screened against the Molecular Library Small Molecule Repository (MLSMR). NIH Chemical Genomics Center [NCGC] NIH Molecular Libraries Probe Centers Network [MLPCN] MLPCN Grant: MH093245 Assay Submitter (PI): Vinay Pathak, National Cancer Institute\n5 uL of 700 cells/well of A3G-YFP cells are dispensed into black, clear bottom plates. The plates are incubated overnight at 37 deg C. 23 nL of compounds are added by pintool. The plates are incubated overnight at 37 deg C and then read on the TTP Acumen (Ex 488/ Em 500-530).", "units": {"activity, negative = active": "%"}}
{"smiles": "CC(=O)c1ccc[n+](C(C)CCC(C)[n+]2cccc(C(C)=O)c2)c1", "note": "(stereo not given)", "activity, negative = active": 4.94}
{"smiles": "CCc1ccc(S(=O)(=O)n2ccnc2)cc1", "activity, negative = active": 0.941}
{"smiles": "O=C1C[C@H]2C=CCc3cccc(c32)CN1Cc1ccccc1", "activity, negative = active": 1.8}
{"smiles": "Cc1ccc(NC(=O)CCCn2c(=O)c3cccn3c3ccccc32)cc1Cl", "activity, negative = active": 4.11}
{"smiles": "N#CC1=C(N)Oc2c(sc3ccccc23)C1c1ccco1", "note": "(stereo not given)", "Potency": "11.2 µM (active)"}
{"smiles": "CCN(CC)/[N+]([O-])=N/OCOC(=O)Cc1c(C)n(C(=O)c2ccc(Cl)cc2)c2ccc(OC)cc12", "activity, negative = active": -2.29}
{"smiles": "CN(C)C1=C2C=CC=CC2/C(=C2/C=Cc3ccccc32)C=C1", "note": "(stereo not given)", "activity, negative = active": -6.13}
{"smiles": "CCOC(=O)c1ccc(NC(=O)c2c(NCc3cccs3)sc3c2CCCC3)cc1", "activity, negative = active": 5.26}
{"smiles": "COc1ccc(OCC(=O)Nc2cccc(C(=O)OCc3cc(=O)n4nc(C)sc4n3)c2)cc1", "activity, negative = active": 1.27}
{"smiles": "Cc1cccn2c(=O)c3cc(C(=O)NC(C)c4ccccc4)c(=N)n(CCCO)c3nc12", "note": "(stereo not given)", "activity, negative = active": 1.93}
{"smiles": "CCOC(=O)c1ccc(-c2ccc(/C=C(\\C#N)C(=O)Nc3ccc(C)cc3)o2)cc1", "activity, negative = active": 2.39}
{"smiles": "COc1cccc(C(=O)NC(=O)Nc2ccc(-c3cc(C(F)(F)F)nn3-c3ccccc3)cc2)c1", "activity, negative = active": 3.03}
{"smiles": "CO[C@H]1O[C@@H]2O[C@@]3(C)CC[C@@H]4[C@@H](C)CC[C@@H]([C@H]1C)[C@@]24OO3", "activity, negative = active": -4.35}
{"smiles": "Cc1ccccc1NC(=O)COc1cccc2c1CCNC2=O", "activity, negative = active": -0.461}
{"smiles": "COc1ccc(CCN2C(=O)N(c3cccc(OC)c3)C(=O)C2CC(=O)Nc2ccccc2)cc1", "note": "(stereo not given)", "activity, negative = active": 3.95}
{"smiles": "CN(C)c1ccc(/C=C/c2sc3ccccc3[n+]2C)cc1", "activity, negative = active": 3.75}
{"smiles": "C(=Nc1ccc(/C=C/c2ccnc3ccccc23)cc1)c1cc2c3c(c1)CCCN3CCC2", "activity, negative = active": 2.24}
{"smiles": "O=C(O)c1c(Br)c(Br)c(Br)c(Br)c1C1c2ccc(O)cc2Oc2cc(O)ccc21", "activity, negative = active": 3.84}
{"smiles": "Cc1ccccc1NC(=O)c1c(NC(=O)c2ccccc2F)sc2c1CCC(C)C2", "note": "(stereo not given)", "activity, negative = active": 2.58}
{"smiles": "CCn1c(=O)c(=O)n(CC)c2cc(N3CCCCC3)c(NC(=O)c3cccc(F)c3)cc21", "activity, negative = active": 0.845}
{"smiles": "COc1ccc(CNC(=O)Cn2nnc(-c3ccc(S(C)(=O)=O)cc3)n2)cc1", "activity, negative = active": 2.9}
{"smiles": "COc1ccc(OC)c(NC(=O)CSc2nc3ccccc3nc2N2CCCCC2)c1", "activity, negative = active": -8.14}
{"smiles": "Cc1cccc(N2CCN(S(=O)(=O)c3ccc4[nH]c5c(c4c3)CCCCC5)CC2)c1C", "activity, negative = active": -0.718}
{"smiles": "CCN(CC)N=Nc1cccc(NC(C)=O)c1", "activity, negative = active": 6.85}
{"smiles": "CC(C)(C)c1ccc(C(=O)NCC(c2ccc(Cl)cc2)N2CCOCC2)cc1", "note": "(stereo not given)", "activity, negative = active": 1.59}
{"smiles": "CCCN(CCC)c1nc2c(C)cccn2c(=O)c1/C=C1/SC(=S)N(Cc2ccco2)C1=O", "Potency": "3.16 µM (active)"}
{"smiles": "CCOc1ccc(C(=O)/C=C/c2cn(CC(O)CN3CCCCCC3)c3ccccc23)cc1", "note": "(stereo not given)", "activity, negative = active": -4.47}
{"smiles": "Cc1c(CCO)sc[n+]1CC(=O)c1ccc2ccccc2c1", "activity, negative = active": 0.145}
{"smiles": "Cc1cc(C)c2oc(C(=O)Nc3c(C(=O)Nc4ccccc4)oc4ccccc34)cc(=O)c2c1", "activity, negative = active": 3.43}
{"smiles": "Cc1cccc(-c2nnc(SC(C)C(=O)Nc3ccccc3)n2C)c1", "note": "(stereo not given)", "activity, negative = active": -0.805}
{"smiles": "C/C=C/NNC(=O)Cc1ccc(OC)cc1", "activity, negative = active": -19.1}
{"smiles": "Cc1ccc(Cn2cnc3c(cnn3C(C)(C)C)c2=O)c(F)c1", "activity, negative = active": -1.28}
{"smiles": "O=C1NC(c2cccc(Cl)c2)Nc2ccccc21", "note": "(stereo not given)", "Potency": "11.2 µM (active)"}
{"smiles": "O=C1CN(C(=O)Nc2ccccc2C(F)(F)F)C(c2ccccc2)c2c(sc3c2CCCC3)N1", "note": "(stereo not given)", "activity, negative = active": -1.24}
{"smiles": "CCN(C(=O)CSc1nnc(C)n2c1cc1occc12)c1ccccc1", "activity, negative = active": -4.9}
{"smiles": "O=C(Nc1ccc([N+](=O)[O-])cc1)c1cnn2c1NC(=C1CC1)C=C2C(F)F", "activity, negative = active": 0.78}
{"smiles": "CCOc1ccccc1NC(=O)Cn1c(=O)n(-c2cccc(C)c2)c(=O)c2c1c1cc(OC)ccc1n2C", "activity, negative = active": 0.805}
{"smiles": "Cc1ccccc1CSCCNC(=O)C1CCN(S(=O)(=O)Cc2ccccc2)CC1", "activity, negative = active": 2.97}
{"smiles": "OC(CBr)C[n+]1cccc2cc(Br)ccc21", "note": "(stereo not given)", "activity, negative = active": -3.43}
{"smiles": "CCc1cc2c(cc3c(=O)n(CC(=O)N4CCN(c5cc(Cl)ccc5C)CC4)nc(CC)n32)s1", "activity, negative = active": 0.482}
{"smiles": "Cc1cc(C)cc(NC(=O)CSc2nc3nccnc3c(=O)n2CCc2c[nH]c3ccccc23)c1", "activity, negative = active": 6.02}
{"smiles": "CC1(C)C=Cc2c(ccc(C(=O)/C=C/c3ccccc3)c2O)O1", "activity, negative = active": -4.83}
{"smiles": "Cc1cc(Cl)ccc1OCC(=O)N(Cc1ccc(N(C)C)cc1)C1CCS(=O)(=O)C1", "note": "(stereo not given)", "activity, negative = active": 0.29}
{"smiles": "CCc1nnc(SCc2c(F)cccc2Cl)c2cc3sccc3n12", "activity, negative = active": -1.5}
{"smiles": "Cc1c(C(=O)Nc2cccc(Cl)c2)oc2ccc(S(=O)(=O)N3CCOCC3)cc12", "activity, negative = active": -4.72}
{"smiles": "CCN1CCN(c2ccc(/C=C/c3ccnc4ccccc34)cc2)CC1", "activity, negative = active": 1.79}
{"smiles": "COc1ccc(CNC(=O)c2ccc3c(c2)nc2n3CCOC2)c(OC)c1", "activity, negative = active": 2.94}
{"smiles": "NC(=O)Nc1ccc(/C=C/c2ccnc3ccccc23)cc1", "activity, negative = active": -8.22}
{"smiles": "O=C1COc2ccc(-c3csc(-c4ccc(Cl)cc4)n3)cc2N1", "activity, negative = active": -0.481}
{"smiles": "CC(C)Sc1oc(-c2cccs2)nc1S(=O)(=O)c1ccc(Cl)cc1", "activity, negative = active": -1.22}
